Data published in PubChem BioAssay (Tox21).
Values joined by “and” are separate entries in the source; they are usually repeats but may differ in a detail not shown here. Identical values can stand only once. Records with an inconclusive call do not appear. Where a call stands in place of a potency, no number is given. Some compounds were tested as several samples or in several runs, with calls that do not always agree. Active and inactive are the calls of the source. Unless noted, the call rests on the fitted dose curve.

How the values were obtained:
[1] = Nuclear factor erythroid 2-related factor 2/antioxidant responsive element (Nrf2/ARE) small molecule agonists: qHTS cell viability counter screen in human keratinocytes (AID 1919968; active means well fitted curve in the direction sought with a large enough effect in the repeat runs; an effect the other way counts as inactive or inconclusive; further: nearly all actives have a fitted effect of over 55% in size; further: potency means the concentration at half of the fitted maximal effect)
Summary of the method: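 CellTiter-Fluor fluorescence, read 1 h after reagent, gave viability in the same wells as the ARE-luciferase assay. KeratinoSens cells (1,500/well) had 23 h compound exposure at 37 C/5% CO2 following 5 h plating.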

[2] = Nuclear factor erythroid 2-related factor 2/antioxidant responsive element (Nrf2/ARE) small molecule agonists: luciferase reporter gene qHTS assay in human keratinocytes (AID 1919969); further: nearly all actives have a fitted effect of over 35% in size; further: potency means the concentration at half of the fitted maximal effect
[3] = biological target: Gonadotropin-releasing hormone receptor (Homo sapiens) (UniProt P30968); assay: Human gonadotropin-releasing hormone receptor (GnRHR) small molecule agonists, calcium flux assay in GnRHR-HEK293 cells (AID 1920063); further: nearly all actives have a fitted effect of over 35% in size
Summary of the method: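 Agonist mode: compounds at 15 concentrations, in triplicate, went onto calcium dye-loaded GnRHR-HEK293 cells. Intracellular calcium was then followed as 480/540 nm fluorescence at 1 s intervals over 3 min.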

[4] = biological target: KiSS-1 receptor (Homo sapiens) (UniProt Q969F8); assay: Human kisspeptin (KISS1R) small molecule agonists, calcium flux assay in KISS1R-HEK293 cells (AID 1920064; active means well fitted curve in the direction sought with a large enough effect in the repeat runs; an effect the other way counts as inactive or inconclusive)
Summary of the method: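 Agonist mode: intracellular calcium rise tracked at 1 s intervals over 3 min (480/540 nm) immediately after compound addition to dye-loaded KISS1R-HEK293 stable cells. Each compound tested at 15 concentrations in triplicate.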

[5] = G protein-coupled receptor (GPCR) small molecule agonists, calcium flux assay: HEK293 wild type cell line counter screen (AID 1920065)
Summary of the method: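 Calcium flux counter screen: compound added in agonist mode at 15 concentrations in triplicate to dye-loaded parental HEK293 cells. Fluorescence (480/540) read kinetically for 3 min; ATP served as positive control.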

[6] = p53 small molecule agonists, cell-based qHTS assay with human liver microsomes: qHTS cell viability counter screen (AID 1963579); further: nearly all actives have a fitted effect of over 45% in size
Summary of the method: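 After the 460/530 nm beta-lactamase read, CellTiter-Glo was added to the same wells and luminescence measured after 30 min at room temperature, giving viability of p53RE-bla cells treated 16 h with compounds plus microsomes and NADPH.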

[7] = p53 small molecule agonists, cell-based qHTS assay with rat liver microsomes: qHTS cell viability counter screen (AID 1963580); further: nearly all actives have a fitted effect of over 45% in size
Summary of the method: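 After the beta-lactamase ratio was read, CellTiter-Glo was added to the same wells and luminescence measured at 30 min; cells had been treated 16 h at 37 C with compounds, rat liver microsomes and NADPH (0.5 mg/mL final each).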

[8] = p53 small molecule agonists, cell-based qHTS assay: qHTS cell viability counter screen (AID 1963581); further: nearly all actives have a fitted effect of over 45% in size
Summary of the method: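 Counter screen read by CellTiter-Glo luminescence (ATP content, 30 min at room temperature), run in the same wells as the beta-lactamase reporter read. HCT-116 p53RE-bla cells saw compounds for 16 h at 37 C.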

[9] = p53 small molecule agonists, cell-based qHTS assay (AID 1963582; active means well fitted activation curve with a large enough effect in the signal ratio in the repeat runs, not every such curve was filed as active; the % refers to the signal ratio)
Summary of the method: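 Read-out is beta-lactamase FRET fluorescence after 2 h at room temperature with LiveBLAzer B/G substrate. p53 response element-bla cells were treated 16 h at 37 C with compounds in DMSO, added 5 h after seeding.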

[10] = biological target: 5-hydroxytryptamine receptor 2A (Homo sapiens) (UniProt P28223); assay: 5-hydroxytryptamine receptor 2A (HTR2A) small molecule antagonists, cell-based qHTS assay (AID 1963586); further: nearly all actives have a fitted effect of over 45% in size; further: potency means the concentration at half of the fitted maximal effect
Summary of the method: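 CHO cells stably expressing human HTR2A were plated for 18 h at 37 C, then loaded with calcium dye for 1 h. Compounds were preincubated 5 min at room temperature before DOI (4 nM solution) was added. Kinetic fluorescence was read for 3 min.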

[11] = biological target: 5-hydroxytryptamine receptor 2A (Homo sapiens) (UniProt P28223); assay: 5-hydroxytryptamine receptor 2A (HTR2A) small molecule agonists, cell-based qHTS assay (AID 1963587); further: nearly all actives have a fitted effect of over 30% in size
Summary of the method: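 CHO cells stably expressing human HTR2A, plated 18 h, loaded with calcium dye 1 h at 37 C. Agonist mode: compounds added and intracellular calcium fluorescence recorded kinetically for 2 min at 1 sec intervals.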

[12] = biological target: Muscarinic acetylcholine receptor M1 (Homo sapiens) (UniProt P11229); assay: Cholinergic receptor muscarinic 1 (CHRM1) small molecule antagonists, cell-based qHTS assay (AID 1963588); further: nearly all actives have a fitted effect of over 40% in size; further: potency means the concentration at half of the fitted maximal effect
Summary of the method: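 Compounds were tested at 15 concentrations in three independent runs. Dye-loaded CHRM1-CHO cells were exposed 5 min at room temperature before stimulation by acetylcholine added at 50nM. Intracellular calcium was read kinetically on FDSS for 3 min.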

[13] = biological target: Muscarinic acetylcholine receptor M1 (Homo sapiens) (UniProt P11229); assay: Cholinergic receptor muscarinic 1 (CHRM1) small molecule agonists, cell-based qHTS assay (AID 1963589); further: nearly all actives have a fitted effect of over 35% in size
Summary of the method: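 Agonist-mode calcium-flux screen: compounds at 15 concentrations, three independent runs, were pin-transferred onto dye-loaded human CHRM1-CHO cells. Fluorescence was then recorded kinetically every second over minutes.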

[14] = cAMP Responsive Elements (CRE) small molecule agonists, cell-based qHTS assay (AID 1963590)
Summary of the method: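 Agonist mode: compound added to CRE-bla HEK 293T cells (2,000/well, 18 h after plating) for 3 h at 37 C/5% CO2. Reporter activity detected via FRET beta-lactamase substrate, 2 h room-temperature loading.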

[15] = cAMP Responsive Elements (CRE) small molecule antagonists, cell-based qHTS assay (AID 1963591; active means well fitted inhibition curve with a large enough effect in the signal ratio in the repeat runs, not every such curve was filed as active; the % refers to the signal ratio; further: potency means the concentration at half of the fitted maximal effect)
Summary of the method: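 Antagonist mode: compounds are added alongside the adenylyl cyclase activator NKH477 (0.25 uM final) to CRE-bla HEK293T cells for 3 h. LiveBLAzer FRET substrate, 2 h at room temperature, reports bla expression.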

[16] = biological target: Beta-2 adrenergic receptor (Homo sapiens) (UniProt P07550); assay: Adrenergic beta2 receptor (ADRB2) small molecule antagonists, cell-based qHTS assay (AID 1963592); further: series mostly up to about 92 µM; nearly all actives have a fitted effect of over 50% in size
Summary of the method: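 Assay format: CHO-ADRB2 cells, 18-20hr seeding at 37C/5% CO2, then compound plus 1nM isoproterenol agonist mix for 0.5hr RT. Homogeneous time-resolved fluorescence cAMP detection after 1hr, expressed as 665/615 nm ratio.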

[17] = biological target: D(2) dopamine receptor (Homo sapiens) (UniProt P14416); assay: Dopamine D2 receptor (DRD2) small molecule agonists, cell-based qHTS assay (AID 1963594); further: nearly all actives have a fitted effect of over 35% in size; further: potency means the concentration at half of the fitted maximal effect
Summary of the method: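 HEK293 cells stably expressing human DRD2, pre-treated with PDE inhibitor Ro20-1724 (0.1 mM final) and compound 10 min at room temperature, then stimulated with NKH477 (200nM […]) for 30 min. cAMP read by HTRF (665/620 nm).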

[18] = biological target: D(2) dopamine receptor (Homo sapiens) (UniProt P14416); assay: Dopamine D2 receptor (DRD2) small molecule antagonists, cell-based qHTS assay (AID 1963595; active means well fitted inhibition curve with a large enough effect in the signal ratio in the repeat runs, with a control signal flat; the % refers to the signal ratio)
Summary of the method: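 Human DRD2 antagonist qHTS measuring cAMP by HTRF. The cells are exposed to compound for 10 min, then to NKH477 (200 nM) and quinpirole (12 nM) for 30 min at RT, with Ro20-1724 (0.1 mM) present throughout.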

[19] = biological target: Beta-2 adrenergic receptor (Homo sapiens) (UniProt P07550); assay: Adrenergic beta2 receptor (ADRB2) small molecule agonists, cell-based qHTS assay (AID 1963593);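 further: CHO cells stably overexpressing human ADRB2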
Summary of the method: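 CHO cells stably over-expressing ADRB2 were plated overnight at 37C, then dosed with compounds plus a stimulation mix containing 100uM IBMX and 25uM Ro-20-1724 for 0.5hr at room temperature. cAMP was measured by HTRF competition, 1hr.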

[20] = p53 small molecule agonists, cell-based qHTS assay with rat liver microsomes (AID 1963578)
Summary of the method: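 Metabolic activation is supplied by rat liver microsomes with NADPH (each 0.5 mg/mL final). p53RE-bla cells incubate with compound 16 h at 37 C; reporter activity is measured by LiveBLAzer fluorescence.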

KiSS-1 receptor (Homo sapiens), sequence (Q969F8 whole entry, looked up): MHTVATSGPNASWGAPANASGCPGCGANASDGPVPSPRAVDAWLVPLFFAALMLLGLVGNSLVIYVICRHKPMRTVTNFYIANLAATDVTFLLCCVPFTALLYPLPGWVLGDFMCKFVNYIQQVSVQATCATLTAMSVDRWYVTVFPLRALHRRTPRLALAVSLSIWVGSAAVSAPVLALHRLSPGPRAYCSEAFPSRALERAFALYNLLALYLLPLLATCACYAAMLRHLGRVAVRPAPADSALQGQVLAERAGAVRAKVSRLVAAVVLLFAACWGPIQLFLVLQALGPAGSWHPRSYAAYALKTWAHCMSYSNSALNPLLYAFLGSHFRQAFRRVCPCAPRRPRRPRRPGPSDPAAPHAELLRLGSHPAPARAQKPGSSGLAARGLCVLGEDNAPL
Beta-2 adrenergic receptor (Homo sapiens), sequence (P07550 whole entry, looked up): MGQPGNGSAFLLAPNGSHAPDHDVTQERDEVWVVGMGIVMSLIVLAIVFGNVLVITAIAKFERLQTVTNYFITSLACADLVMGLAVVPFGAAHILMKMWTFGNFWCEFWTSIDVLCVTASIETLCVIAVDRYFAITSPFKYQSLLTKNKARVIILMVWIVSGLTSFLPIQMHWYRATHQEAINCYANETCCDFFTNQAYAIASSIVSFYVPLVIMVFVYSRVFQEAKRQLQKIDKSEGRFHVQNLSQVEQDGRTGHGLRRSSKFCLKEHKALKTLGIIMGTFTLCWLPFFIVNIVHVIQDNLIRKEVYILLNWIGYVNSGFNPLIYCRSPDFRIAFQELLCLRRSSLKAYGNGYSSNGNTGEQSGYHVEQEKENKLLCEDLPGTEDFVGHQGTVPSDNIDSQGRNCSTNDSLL
Muscarinic acetylcholine receptor M1 (Homo sapiens), sequence (P11229 whole entry, looked up): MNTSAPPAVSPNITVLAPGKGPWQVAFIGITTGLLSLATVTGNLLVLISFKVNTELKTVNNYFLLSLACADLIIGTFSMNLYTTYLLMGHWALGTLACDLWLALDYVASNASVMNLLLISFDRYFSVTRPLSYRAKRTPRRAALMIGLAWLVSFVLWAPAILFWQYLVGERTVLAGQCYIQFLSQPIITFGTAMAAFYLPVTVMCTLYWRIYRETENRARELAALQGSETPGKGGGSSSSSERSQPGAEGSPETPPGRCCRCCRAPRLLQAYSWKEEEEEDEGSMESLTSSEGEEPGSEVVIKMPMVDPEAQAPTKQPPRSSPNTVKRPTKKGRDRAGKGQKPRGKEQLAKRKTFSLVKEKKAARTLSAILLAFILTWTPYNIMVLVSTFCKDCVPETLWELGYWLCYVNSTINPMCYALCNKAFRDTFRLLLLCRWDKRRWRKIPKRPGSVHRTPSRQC
5-hydroxytryptamine receptor 2A (Homo sapiens), sequence (P28223 whole entry, looked up): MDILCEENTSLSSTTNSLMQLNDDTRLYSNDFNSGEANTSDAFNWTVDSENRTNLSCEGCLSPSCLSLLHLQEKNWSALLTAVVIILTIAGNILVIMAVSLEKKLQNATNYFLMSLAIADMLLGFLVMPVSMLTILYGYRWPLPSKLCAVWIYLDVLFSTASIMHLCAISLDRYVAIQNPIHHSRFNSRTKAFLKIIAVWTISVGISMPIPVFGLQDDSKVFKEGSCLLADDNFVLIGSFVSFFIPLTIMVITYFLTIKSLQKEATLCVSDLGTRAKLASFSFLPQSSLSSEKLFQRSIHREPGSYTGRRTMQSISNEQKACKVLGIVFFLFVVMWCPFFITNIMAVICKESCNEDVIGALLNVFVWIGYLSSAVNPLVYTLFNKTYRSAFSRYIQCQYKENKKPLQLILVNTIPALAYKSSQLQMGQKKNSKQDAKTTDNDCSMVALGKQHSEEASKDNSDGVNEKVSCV
Gonadotropin-releasing hormone receptor (Homo sapiens), sequence (P30968 whole entry, looked up): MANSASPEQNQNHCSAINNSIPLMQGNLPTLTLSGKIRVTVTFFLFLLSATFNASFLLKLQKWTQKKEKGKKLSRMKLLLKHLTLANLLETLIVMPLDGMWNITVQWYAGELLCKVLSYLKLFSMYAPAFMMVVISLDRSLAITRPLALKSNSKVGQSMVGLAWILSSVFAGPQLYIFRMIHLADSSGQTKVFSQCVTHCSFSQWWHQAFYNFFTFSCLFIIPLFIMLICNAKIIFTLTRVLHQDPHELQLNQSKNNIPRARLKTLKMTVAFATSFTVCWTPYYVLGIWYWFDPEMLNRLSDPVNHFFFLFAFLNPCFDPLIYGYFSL
D(2) dopamine receptor (Homo sapiens), sequence (P14416 whole entry, looked up): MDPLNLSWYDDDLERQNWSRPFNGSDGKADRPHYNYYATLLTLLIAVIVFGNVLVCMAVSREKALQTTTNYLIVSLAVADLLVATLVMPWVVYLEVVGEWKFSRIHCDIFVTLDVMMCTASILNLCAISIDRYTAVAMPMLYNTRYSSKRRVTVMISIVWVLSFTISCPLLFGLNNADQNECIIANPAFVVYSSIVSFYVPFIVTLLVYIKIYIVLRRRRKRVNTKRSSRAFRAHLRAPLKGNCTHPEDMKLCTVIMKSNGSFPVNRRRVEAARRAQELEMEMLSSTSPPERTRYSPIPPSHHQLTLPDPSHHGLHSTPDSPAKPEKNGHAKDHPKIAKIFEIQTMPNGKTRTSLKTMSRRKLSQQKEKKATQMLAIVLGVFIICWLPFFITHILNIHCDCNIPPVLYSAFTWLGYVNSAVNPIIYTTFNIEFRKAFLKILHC

Row | Structure (SMILES) | Potency [1] | Potency [2] | Potency [3] | Potency [4] | Potency [5] | Potency [6] | Potency [7] | Potency [8] | Potency [9] | Potency [10] | Potency [11] | Potency [12] | Potency [13] | Potency [14] | Potency [15] | Potency [16] | Potency [17] | Potency [18] | Potency [19] | Potency [20]
1 | NCCOS(=O)(=O)O | inactive | inactive | inactive | inactive | inactive | inactive | inactive | inactive | inactive | inactive | inactive | inactive | inactive | inactive | inactive | inactive | inactive | inactive |  | 
2 | CC(C)Nc1nc(Cl)nc(NC(C)C)n1 | inactive | inactive | inactive | inactive | inactive | inactive | inactive |  | inactive | inactive | inactive | inactive | inactive | inactive |  | inactive | inactive | inactive | inactive | 
3 | CNC(=O)Oc1cccc2c1OC(C)(C)O2 | inactive | inactive | inactive | inactive | inactive | inactive | inactive | inactive | inactive | inactive | inactive | inactive | inactive | inactive |  | inactive | inactive | inactive | inactive | 
4 | CCN(CC)C(=O)/C(Cl)=C(\C)OP(=O)(OC)OC | inactive | inactive | inactive | inactive | inactive | inactive | inactive |  | inactive | inactive | inactive | inactive | inactive | inactive | inactive | inactive | inactive |  | inactive | 
5 | Cc1ccc(OP(=O)(Oc2ccc(C)cc2)Oc2ccc(C)cc2)cc1 | inactive | 61 µM (active) and inactive | inactive | inactive | inactive | inactive | inactive |  | inactive | inactive | inactive | inactive | inactive | inactive | inactive | inactive | inactive | inactive | inactive | 
6 | CCOP(=S)(OCC)O/N=C(\C#N)c1ccccc1 | inactive | inactive | inactive | inactive | inactive | inactive | inactive | inactive | inactive | inactive |  | inactive | inactive | inactive |  |  | inactive | inactive | inactive | 
7 | ClCC1CO1 (stereo unspecified) | inactive | inactive | inactive | inactive | inactive | inactive | inactive | inactive | inactive | inactive | inactive | inactive | inactive | inactive | inactive | inactive | inactive | inactive | inactive | 
8 | COC(C)(C)CCCC(C)C/C=C/C(C)=C/C(=O)OC(C)C (stereo unspecified) | inactive | 47.8 µM (active) | inactive | inactive | inactive | inactive | inactive | inactive | inactive | inactive | inactive | 3.3 nM (active) and inactive | inactive | inactive | inactive | inactive | inactive | inactive |  | 
9 | COP(=S)(OC)Oc1ccc(S(=O)(=O)N(C)C)cc1 | inactive | inactive | inactive | inactive | inactive | inactive | inactive | inactive | inactive | inactive | inactive | inactive | inactive | inactive | inactive | inactive | inactive | inactive |  | 
10 | Cc1ccc(N=CN(C)C=Nc2ccc(C)cc2C)c(C)c1 | 61.4 µM (active) and inactive | inactive | inactive | inactive | inactive | inactive | inactive | inactive | inactive |  |  |  |  | inactive | inactive | inactive | inactive | inactive | inactive | 
11 | CN1C[C@H](C(=O)N[C@]2(C)O[C@@]3(O)[C@@H]4CCCN4C(=O)[C@H](Cc4ccccc4)N3C2=O)C=C2c3cccc4[nH]cc(c34)C[C@H]21 | inactive | inactive | inactive | inactive | inactive | inactive | inactive |  | inactive |  |  |  |  | inactive | 48.8 µM (active) |  | 1.23 µM (active) |  | inactive | 
12 | O=P(Oc1ccccc1)(Oc1ccccc1)Oc1ccccc1 | inactive | 60.8 µM (active) and inactive | inactive | inactive | inactive | inactive | inactive |  |  |  | inactive | inactive | inactive | inactive | inactive | inactive | inactive |  |  | 
13 | NCc1cccnc1 | inactive | inactive | inactive | inactive | inactive | inactive | inactive |  |  | inactive | inactive | inactive | inactive | inactive | inactive | inactive | inactive | inactive | inactive | 
14 | Oc1ccc(C(c2ccc(O)cc2)(C(F)(F)F)C(F)(F)F)cc1 | 38.4 µM (active) and 54.5 µM (active) | inactive | inactive | inactive | inactive |  |  |  |  | 37.5 µM (active) |  | inactive | inactive |  |  |  | inactive | inactive |  | inactive
15 | Cn1c(N)nc2c3cccnc3ccc21 | inactive | inactive | inactive | inactive | inactive | inactive | inactive | inactive | inactive | inactive | inactive | inactive | inactive | inactive | inactive | inactive | inactive | inactive | inactive | 
16 | C[C@]12CC[C@H]3[C@@H](CCC4=CC(=O)CC[C@@H]43)[C@@H]1CC[C@@H]2O | inactive | inactive | inactive | inactive | inactive | inactive | inactive | inactive | inactive |  |  |  |  |  | inactive | inactive | inactive | inactive | inactive | 
